Experimental data reported in PubChem BioAssay AID504333 (National Center for Advancing Translational Sciences (NCATS), 2011).
The whole screen tested about 360,000 compounds, of which about 16,000 (4.4%) were called active. Another 9% or so got no clear call; they are omitted. The full list was thinned out, with actives kept by preference. Values without a mark were called inactive. Calls follow the shape of the dose curve; as a rule, active = well fitted inhibition curve with a large enough effect; inconclusive = small, poorly fitted or top-dose-only effect; inactive = no such curve, though single readings can be large or run the other way.

What follows are molecules tested against Bromodomain adjacent to zinc finger domain protein 2B (Homo sapiens) (UniProt Q9UIF8) (assay: qHTS Assay for Inhibitors of BAZ2B). Settings: AlphaScreen BAZ2B-H3K14Ac peptide displacement; series mostly up to 114 µM; activity change, negative = inhibition: at the top concentration.
Text: BAZ2B (bromodomain adjacent to zinc finger domain, 2B) belongs to a family of ubiquitously expressed bromodomain containing proteins, which biological function has not yet been elucidated. […] The interaction of BAZ2B with ISWI mediated by the BAZ1 motif has recently been described. […] The protocol is based on the AlphaScreen (PerkinElmer) displacement assay developed by NCGC [5], but uses the peptide ligand Biot-H3K14Ac, a high affinity binding partner for BAZ2B, in an AlphaScreen format. Although AlphaScreen has significant advantages with its utility in a variety of epigenetic target assays, the primary screening data provided in this deposition should be used with caution due to the prevalence of screening artifacts. The top compound concentration tested was 110uM in this assay, which increases number of actives and potential artifacts. An AlphaScreen counterscreen is highly recommended to be run against any putative actives to eliminate non-specific artifacts. Alternatively, one can use other AlphaScreen assays in PubChem to filter out promiscuous hits. Eberharter, A. et al. ACF1 improves the effectiveness of nucleosome mobilization by ISWI through PHD-histone contacts. The EMBO journal 23, 4029-4039. 2004. PMID: 15457208 [2] Jones, M.H. et al. A novel family of bromodomain genes. Genomics 63, 40-45. 2000. PMID: 10662543 [3] Yasgar, et al. Compound Management for Quantitative High-Throughput Screening. JALA. 2008 Apr;13(2):79-89. PMID: 18496600 [4] Inglese, et al. Quantitative high-throughput screening: a titration-based approach that efficiently identifies biological activities in large chemical libraries. Proc Natl Acad Sci. 1;103(31):11473-8. 2006. PMID: 16864780 [5] Quinn et al. A chemiluminescence-based method for identification of histone lysine methyltransferase inhibitors. Mol Biosyst 6(5): 782-8. 2010. PMID: 20567762 [6] Baell,Holloway. New substructure filters for removal of pan assay interference compounds (PAINS) from screening libraries and for their exclusion in bioassays. J Med Chem. 53(7):2719-40. 2010. PMID: 20131845 NIH Molecular Libraries Probe Production Network [MLPCN] NIH Chemical Genomics Center [NCGC] Structural Genomics Consortium (SGC) NIH Grant: 5U54 MH084681-02
To each well of a 1,536w plate, 2ul of BAZ2B protein (final 50nM) and 1ul biotinylated histone peptide acetylated at Lys14 [b-H3(5-23)K14Ac] (final 50nM) were added in 1x PBS buffer, pH 7.4, containing 0.01% Tween-20, using a nanoliter dispenser. Formation of a protein-peptide complex proceeded at room temperature for 30 min. A Kalypsys pin-tool was employed to transfer 23 nL of library compound solution in DMSO to each well. Following a 30 min incubation of the protein-peptide complex with compounds at room temperature, a mixture of 40 ug/mL each streptavidin-coated donor and nickel chelate acceptor AlphaScreen beads (final 10 ug/mL) were added in a 1ul dispense for a final volume of 4ul. A brief centrifugation followed (1000rpm, 1 min) and were then incubated protected from the light for 20 min at room temperature. Plates were read on an EnVision multilabel plate reader using the 1,536 plate HTS AlphaScreen aperture (excitation time 80 ms, measurement time 240 ms).
% is scaled to controls: 0 for no effect and ±100 for the full control effect; potency is read from the fitted curve at half-maximal effect.
Also: nearly all actives have a fitted effect of over 60% in size.

Sequence of Bromodomain adjacent to zinc finger domain protein 2B (Homo sapiens) (Q9UIF8 whole entry, looked up, the tested form may be a part): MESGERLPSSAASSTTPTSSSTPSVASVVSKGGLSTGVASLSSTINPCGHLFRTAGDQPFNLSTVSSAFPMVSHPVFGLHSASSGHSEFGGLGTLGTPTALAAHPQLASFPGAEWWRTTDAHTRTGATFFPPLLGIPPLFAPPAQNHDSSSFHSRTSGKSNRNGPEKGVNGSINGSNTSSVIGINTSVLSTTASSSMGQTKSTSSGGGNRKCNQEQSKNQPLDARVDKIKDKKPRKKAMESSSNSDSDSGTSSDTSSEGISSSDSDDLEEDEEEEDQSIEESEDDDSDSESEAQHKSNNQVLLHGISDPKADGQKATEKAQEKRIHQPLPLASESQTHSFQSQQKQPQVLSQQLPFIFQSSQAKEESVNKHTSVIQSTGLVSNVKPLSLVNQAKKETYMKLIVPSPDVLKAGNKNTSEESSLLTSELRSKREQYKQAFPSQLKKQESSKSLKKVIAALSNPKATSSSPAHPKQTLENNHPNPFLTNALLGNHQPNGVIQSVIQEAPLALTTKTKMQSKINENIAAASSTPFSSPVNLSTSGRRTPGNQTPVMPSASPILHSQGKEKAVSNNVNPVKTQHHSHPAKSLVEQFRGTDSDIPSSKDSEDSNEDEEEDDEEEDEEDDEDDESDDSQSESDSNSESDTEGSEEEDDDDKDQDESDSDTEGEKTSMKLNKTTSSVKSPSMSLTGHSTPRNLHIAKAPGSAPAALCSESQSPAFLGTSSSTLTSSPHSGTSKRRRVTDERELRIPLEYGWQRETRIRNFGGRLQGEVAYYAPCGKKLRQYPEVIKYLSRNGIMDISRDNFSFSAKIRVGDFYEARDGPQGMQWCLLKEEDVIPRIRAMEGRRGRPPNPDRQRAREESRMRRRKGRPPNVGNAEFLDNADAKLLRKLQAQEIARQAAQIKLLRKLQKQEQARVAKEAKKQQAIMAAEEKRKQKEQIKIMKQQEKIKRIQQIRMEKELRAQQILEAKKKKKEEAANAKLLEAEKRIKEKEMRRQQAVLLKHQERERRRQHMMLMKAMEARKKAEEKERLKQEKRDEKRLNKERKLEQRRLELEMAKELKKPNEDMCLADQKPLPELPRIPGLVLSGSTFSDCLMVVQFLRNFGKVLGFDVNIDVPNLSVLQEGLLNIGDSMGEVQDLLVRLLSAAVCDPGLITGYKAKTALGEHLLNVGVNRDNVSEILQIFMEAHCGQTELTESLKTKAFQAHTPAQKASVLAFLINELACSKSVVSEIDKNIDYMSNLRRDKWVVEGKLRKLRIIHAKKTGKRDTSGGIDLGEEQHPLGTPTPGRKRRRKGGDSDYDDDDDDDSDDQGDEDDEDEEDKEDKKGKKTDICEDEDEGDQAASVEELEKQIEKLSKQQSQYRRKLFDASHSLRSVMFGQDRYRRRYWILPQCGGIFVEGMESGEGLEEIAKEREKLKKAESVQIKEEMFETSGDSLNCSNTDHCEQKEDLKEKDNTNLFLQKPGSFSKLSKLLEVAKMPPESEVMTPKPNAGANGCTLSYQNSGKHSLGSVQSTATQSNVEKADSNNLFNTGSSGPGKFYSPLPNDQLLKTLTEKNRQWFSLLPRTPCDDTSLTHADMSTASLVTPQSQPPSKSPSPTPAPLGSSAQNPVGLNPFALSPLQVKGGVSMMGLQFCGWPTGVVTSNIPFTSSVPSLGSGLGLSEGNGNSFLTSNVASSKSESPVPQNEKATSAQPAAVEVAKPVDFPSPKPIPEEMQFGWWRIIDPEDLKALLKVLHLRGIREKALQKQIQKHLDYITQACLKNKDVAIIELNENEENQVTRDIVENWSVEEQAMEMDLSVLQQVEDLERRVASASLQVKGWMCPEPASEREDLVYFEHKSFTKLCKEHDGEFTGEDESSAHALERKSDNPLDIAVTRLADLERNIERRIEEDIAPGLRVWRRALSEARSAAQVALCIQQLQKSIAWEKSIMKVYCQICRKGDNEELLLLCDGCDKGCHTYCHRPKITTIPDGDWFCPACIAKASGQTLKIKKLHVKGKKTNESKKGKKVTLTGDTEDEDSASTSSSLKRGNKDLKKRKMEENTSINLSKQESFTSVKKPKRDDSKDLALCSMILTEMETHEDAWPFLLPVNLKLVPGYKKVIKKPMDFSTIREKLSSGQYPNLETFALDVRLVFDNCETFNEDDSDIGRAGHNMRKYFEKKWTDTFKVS

Q: How did the “activity change, negative = inhibition” value turn out when `CCOC(=O)c1cc2c(=O)n3ccccc3nc2n(Cc2ccco2)c1=NC(=O)c1ccc(F)cc1` was run?
A: 3.83%

Q: `Cc1onc(-c2ccc(F)cc2F)c1C(=O)Nc1cccc(C(F)(F)F)c1` was tested. Which “activity change, negative = inhibition” value did it give?
A: -2.91%

Q: `CCS(=O)(=O)c1ncc(N(Cc2ccc(F)cc2)Cc2ccco2)c(C(=O)Nc2cc(C)ccc2C)n1` was tested. Which “activity change, negative = inhibition” value did it give?
A: -1.24%

Q: How did the “activity change, negative = inhibition” value turn out when `O=C(NCCCn1ccnc1)c1cc(Br)c(Br)s1` was run?
A: -36.3%

Q: `Cc1cc(NC(=O)c2cccc(Cl)c2)ccc1-c1cc2ccccc2oc1=O` was tested. Which “activity change, negative = inhibition” value did it give?
A: 5.75%

Q: `Cc1ccc(C(=O)Nc2nc(-c3ccccc3)ns2)cc1` was tested. Which “activity change, negative = inhibition” value did it give?
A: 1.63%

Q: `CC1=CC(C)(C)Nc2ccc(OC(=O)CN3C(=O)C4CCCCC4C3=O)cc21` (configuration not stated) was tested. Which Potency did it give?
A: 56.2 µM (active)

Q: `Cc1ccccc1NC(=O)Cn1c(=O)n(CCCCC(=O)NCc2ccccc2Cl)c(=O)c2ccccc21` was tested. Which “activity change, negative = inhibition” value did it give?
A: 1.21%

Q: For `C[C@]1(C(=O)NCCc2c[nH]c3ccccc23)C=C[C@@H](Cc2ccccc2)N1C(=O)c1ccccc1`, which Potency is on record?
A: 79.4 µM (active)

Q: `CCOc1cccc(-c2nn3c(-c4ccccn4)nnc3s2)c1` was tested. Which Potency did it give?
A: 50.1 µM (active)

Q: For `COc1ccccc1-c1noc(CSc2nnc(-c3ccccc3)n2-c2ccc(C)c(C)c2)n1`, which “activity change, negative = inhibition” value is on record?
A: -23.7%

Q: For `CCCC1CCC(=NNC(=S)NCCc2ccccc2)CC1` (configuration not stated), which Potency is on record?
A: 10 µM (active)

Q: For `CC1=NN(Cc2ccccc2)C(=O)/C1=C/c1ccc(N(C)C)cc1`, which Potency is on record?
A: 2 µM (active)

Q: With `COc1ccc(-c2noc(CSc3nnc(-c4ccccc4)n3-c3ccc(F)cc3)n2)c(OC)c1` as the molecule, how does the “activity change, negative = inhibition” value read?
A: 5.95%

Q: Which “activity change, negative = inhibition” value does the source give for `CCOC(=O)c1c(NC(=O)COc2cc(C)ccc2C(C)C)sc(C)c1C` here?
A: -14.4%

Q: Which “activity change, negative = inhibition” value does the source give for `Cc1ccc(S(=O)(=O)NCC(=O)N2CCN(c3ccccn3)CC2)cc1` here?
A: 4.28%

Q: For `CCc1ccc(NC(=O)c2cnc3c(-c4ccccc4)c(C)nn3c2C)cc1`, which “activity change, negative = inhibition” value is on record?
A: 4.97%

Q: How did the “activity change, negative = inhibition” value turn out when `CCCN(CCC)C(=O)C(Cc1ccccc1)NS(=O)(=O)c1ccc2c(c1)c(=O)n(C)c(=O)n2C` (configuration not stated) was run?
A: -3.16%

Q: With `Cc1n[nH]c(=O)nc1N/N=C/c1cccs1` as the molecule, how does the Potency read?
A: 17.8 µM (active)

Q: How did the “activity change, negative = inhibition” value turn out when `O=C(N/N=C/c1ccccn1)C12CC3CC(CC(C3)C1)C2` was run?
A: 4.49%

Q: Which “activity change, negative = inhibition” value does the source give for `CCCCOc1ccc(C(=O)N2CC(=O)Nc3ccc(Br)cc3C2c2ccc(F)cc2)cc1` (configuration not stated) here?
A: -10.3%

Q: With `CCN1CCN(Cc2c(O)ccc3oc(C)c(C(=O)Nc4ccc(C)cc4C)c23)CC1` as the molecule, how does the “activity change, negative = inhibition” value read?
A: -13.3%

Q: Which “activity change, negative = inhibition” value does the source give for `Cc1cccc(Cn2c(CN3CCC(C(=O)NCc4ccccc4Cl)CC3)cc3ccccc32)c1` here?
A: -15.4%

Q: `C#CCOCCOCCOCCNc1nc(N2CCN(C(=O)[C@H](CCCCN)n3cc([C@@H](N)C(C)CC)nn3)CC2)nc(N2CCN(C(=O)[C@H](Cc3ccc(O)cc3)n3cc([C@@H](N)C(C)CC)nn3)CC2)n1` (some centres not stated) was tested. Which Potency did it give?
A: 44.7 µM (active)

Q: Which Potency does the source give for `Cc1ccc(C)n1C(Cc1ccccc1)C(=O)O` (configuration not stated) here?
A: 39.8 µM (active)

Q: `CC1=Nc2cc(C(=O)N3CCC(C)CC3)ccc2Sc2ccc(Cl)cc21` was tested. Which “activity change, negative = inhibition” value did it give?
A: -31.1%

Q: With `CCC(=O)N1CCc2cc(CNC(=O)Nc3ccccc3Cl)ccc21` as the molecule, how does the “activity change, negative = inhibition” value read?
A: -7.45%

Q: `CCc1ccc(OCC(=O)N(Cc2ccccc2)C2CCS(=O)(=O)C2)cc1` (configuration not stated) was tested. Which “activity change, negative = inhibition” value did it give?
A: 4.48%

Q: For `CN1/C(=c2/s/c(=C3/C(=O)N(c4ccccc4)NC3=Nc3ccccc3)n(C)c2=O)C(C)(C)c2ccccc21`, which Potency is on record?
A: 10 µM (active)

Q: `COc1ccc(OC)c(NC(=O)CSC2=Nc3ccccc3C3=NC(CC(=O)NCCc4ccccc4)C(=O)N23)c1` (configuration not stated) was tested. Which “activity change, negative = inhibition” value did it give?
A: -15.3%

Q: How did the “activity change, negative = inhibition” value turn out when `CC(=O)N/N=C/c1cc2c(cc1[N+](=O)[O-])OCO2` was run?
A: -9.58%

Q: Which “activity change, negative = inhibition” value does the source give for `CC1=Nc2cc(C(=O)NCc3ccc(C)cc3)ccc2Sc2ccc(Cl)cc21` here?
A: -12.7%

Q: With `O=C(NCc1ccccc1)c1cccc(NC(=O)N2CCSc3ncccc32)c1` as the molecule, how does the “activity change, negative = inhibition” value read?
A: -15.1%

Q: For `CCCN(CCC)c1ccc(C(O)c2nnc(-c3ccccc3)o2)cc1` (configuration not stated), which Potency is on record?
A: 31.6 µM (active)

Q: `CCn1cc2nc(SCc3ccccc3Cl)n(CCc3ccccc3)c(=O)c2n1` was tested. Which “activity change, negative = inhibition” value did it give?
A: -16.7%

Q: `Cc1nn(CC(=O)N/N=C/c2ccc(F)cc2)c(C)c1[N+](=O)[O-]` was tested. Which “activity change, negative = inhibition” value did it give?
A: 4.73%

Q: For `Clc1cccc(-n2ncc3c(NCCc4ccccc4)ncnc32)c1`, which “activity change, negative = inhibition” value is on record?
A: 42.4%

Q: How did the “activity change, negative = inhibition” value turn out when `Cc1ccccc1CNC(=O)CSc1nnc(C)c2c(C)n(-c3ccccc3)nc12` was run?
A: -3.05%

Q: How did the “activity change, negative = inhibition” value turn out when `COC(=O)c1scc(-c2ccccc2)c1S(=O)(=O)Nc1ccccc1` was run?
A: 4.54%

Q: For `Cc1cc(N2C(=O)C(O)=C(C(=O)c3ccc(C)o3)C2c2ccc(OCc3ccccc3)cc2)no1` (configuration not stated), which “activity change, negative = inhibition” value is on record?
A: -26.4%

Q: With `Cc1ccc(-n2nc3c(=O)n(C(C)C(=O)NCc4ccc5c(c4)OCO5)nc(C)c3c2C)cc1` (configuration not stated) as the molecule, how does the Potency read?
A: 79.4 µM (active)

Q: Which “activity change, negative = inhibition” value does the source give for `COc1cc(/C=C/C(=O)N2CCc3ccccc3C2)cc(OC)c1OC` here?
A: -6.42%

Q: For `O=C(O)c1c(CNCc2cccc(F)c2)c2ccccc2n1Cc1ccccc1`, which “activity change, negative = inhibition” value is on record?
A: -0.857%

Q: Which “activity change, negative = inhibition” value does the source give for `Cc1ccccc1C(=O)NCc1nc(-c2ccc(Cl)cc2)no1` here?
A: 2.6%

Q: How did the “activity change, negative = inhibition” value turn out when `O=C(CCN1CCN(c2ccccc2)CC1)NNC(=S)Nc1ccccc1` was run?
A: -17.5%

Q: How did the “activity change, negative = inhibition” value turn out when `S=c1[nH]nc(COc2ccccc2)n1-c1ccccc1` was run?
A: -0.261%

Q: How did the “activity change, negative = inhibition” value turn out when `Cc1cc(N2CCN(S(=O)(=O)c3ccc(C)c(C)c3)CC2)c2ccccc2n1` was run?
A: -35.4%

Q: `NS(=O)(=O)c1cccc(NC(=O)CN2CCCc3ccccc32)c1` was tested. Which “activity change, negative = inhibition” value did it give?
A: -28.1%

Q: `CC(C)(C)Nc1nc(-c2ccccn2)nc2ccccc12` was tested. Which Potency did it give?
A: 50.1 µM (active)

Q: Which “activity change, negative = inhibition” value does the source give for `O=C(NCCN1C(=O)C2C3C=CC(C3)C2C1=O)Nc1ccccn1` (configuration not stated) here?
A: 9.03%

Q: How did the Potency turn out when `Cc1ccccc1C(=O)Nc1ccc(N2CCCCCC2)cc1` was run?
A: 31.6 µM (active)

Q: `Cc1cccc(CSc2nc3ccncc3n2Cc2ccc(C(=O)O)cc2)c1` was tested. Which “activity change, negative = inhibition” value did it give?
A: -4.88%

Q: For `O=C(c1ccc(C(F)(F)F)cc1)N1CCC(c2nc(-c3ccc(S(=O)(=O)N4CCCC4)cc3)no2)CC1`, which “activity change, negative = inhibition” value is on record?
A: -9.31%

Q: `Cc1cccc(Cn2c(SCc3ccc(C(=O)N4CCC(C)CC4)cc3)nc3ccncc32)c1` was tested. Which “activity change, negative = inhibition” value did it give?
A: -16.1%

Q: How did the “activity change, negative = inhibition” value turn out when `CC(=O)c1ccc(N2CCN(C(=O)CCc3ccccc3)CC2)cc1` was run?
A: 8.19% [at 0.457 µM]

Q: Which “activity change, negative = inhibition” value does the source give for `CCOC(=O)C1CCCN(C(=O)Cn2ncc3c(C)n(Cc4ccc(F)cc4)c(C)c3c2=O)C1` (configuration not stated) here?
A: 9.72%

Q: `Cc1cccc(NC(=O)Cn2cc(S(=O)(=O)Cc3ccccc3Cl)c3ccccc32)c1` was tested. Which “activity change, negative = inhibition” value did it give?
A: -9.86%

Q: For `c1ccc(CSc2nnc(-c3ccco3)c(-c3ccco3)n2)cc1`, which Potency is on record?
A: 20 µM (active)

Q: How did the “activity change, negative = inhibition” value turn out when `COC(=O)c1cnn(-c2ccc(C(=O)Nc3ccc(OC(F)(F)F)cc3)cc2)c1N` was run?
A: 2.8%

Q: Which “activity change, negative = inhibition” value does the source give for `O=C(C1CCN(S(=O)(=O)c2cnc[nH]2)CC1)N1CCN(Cc2ccc3c(c2)OCO3)CC1` here?
A: -16.5%

Q: Which “activity change, negative = inhibition” value does the source give for `CCOC(=O)c1scc(-c2ccc(C)cc2)c1S(=O)(=O)Nc1cc(C)ccc1C` here?
A: -8.58%

Q: `C/C(=N\NC(=S)Nc1ccc(C)cc1)c1cc2ccccc2o1` was tested. Which Potency did it give?
A: 56.2 µM (active)
